# Among all 57,000 […] or so, about 4,200 (7.4%) were called active. No stated cut-off is given here; in the data, active = GI50 up to about 1.1 µM and inactive = higher. The list is a sample of the results. Potency and affinity values are given separately.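 Step 1: Grow cells in 96-well plates. Step 2: Expose to compound for 48 hours at 5 concentrations. Step 3: Interpolate endpoints linearly; if unreached, use highest concentration. GI50 marks 50% less growth.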
# Test system: UACC-62
# Assay: NCI tumour cell line growth inhibition, 48 h
row,Substance,GI50 [µM]
1,"[Bis(aminomethyl)tetramethylenesilane]dichloropaltinum(II), CHEMBL2146205",16
2,"[Bis(aminomethyl)ethylmethylsilane]tetrachloroplatinum(IV), CHEMBL2146192",2.39
3,"CISPLATIN, CHEMBL11359",1.18
4,"[Bis(aminomethyl)dimethylsilane]tetrachloroplatinum(IV), CHEMBL2146190",4.57
5,"[Bis(aminomethyl)pentamethylenesilane]tetrachloropaltinum(IV), CHEMBL2146204",0.935
6,"[Bis(aminomethyl)diethylsilane]tetrachloroplatinum(IV), CHEMBL2146203",3.93
7,"cis-Bis[[(trimethylsilyl)methyl]amino]tetrachloroplatinum(IV), CHEMBL2146191",5.21
8,"[Bis(aminomethyl)pentamethylenesilane]dichloropaltinum(II), CHEMBL2146202",2.72
9,"[Bis(aminomethyl)dimethylsilane]dichloroplatinum (II), CHEMBL2146201",15.3
10,"mu-(1,7-nanodiamine-N,N')bis-(cis-aminedichloroplatimum (II)), CHEMBL2146215",3.44
11,"[Bis(aminomethyl)tetramethylenesilane]tetrachloropaltinum(IV), CHEMBL2146189",3.87

# Reference: ChEMBL document CHEMBL1201862, “PubChem BioAssay data set” (2004)
